From PubChem BioAssay (EPA / NIEHS)
Active and inactive are the calls of the source. How the source made its calls: active means hit-call score of the fitted dose curve at least 0.9, where 1 is the maximum; inactive means score below 0.9.

Legend:
[1] = ATG_AP_1_CIS: Attagene CIS-FACTORIAL HepG2 Assay for human Activator Protein 1 (AP-1) (AID 2282931); conditions: HepG2 Attagene cis-factorial AP-1 reporter mRNA; actives raise or lower the signal
Procedure, shortened: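 Fluorescence of labelled PCR fragments separated by capillary electrophoresis gives reporter mRNA levels. HepG2 with transfected cis-regulated reporter units, 24 h exposure; DMSO serves as baseline for bidirectional curve fits.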

[2] = ATG_AP_2_CIS: Attagene CIS-FACTORIAL HepG2 Assay for human Activator Protein 2 (AP-2) (AID 2282932); conditions: HepG2 AP-2 cis-reporter, Attagene transcription factor profiling; actives raise or lower the signal
Procedure, shortened: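 Transiently transfected HepG2 cells are exposed to chemical for 24 h. Reporter transcripts are then measured as fluorescence following RT-PCR and capillary separation, and gain- or loss-of-signal is fitted relative to DMSO.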

[3] = ATG_BRE_CIS: Attagene CIS-FACTORIAL HepG2 Assay for human Bone Morphogenetic Protein (BMP) Response Element (BRE) (AID 2282933); conditions: HepG2 BMP response element reporter, Attagene transcription factor profiling; actives raise or lower the signal
Procedure, shortened: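 Gain- or loss-of-signal was derived by bidirectional fitting against DMSO controls. The signal came from reporter mRNA, measured by RT-PCR and capillary electrophoresis, in HepG2 cells transiently carrying multiple reporter units and dosed for 24 h.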

[4] = target: Retinoic acid receptor alpha (Homo sapiens) (UniProt P10276); assay: ATG_DR5_RAR_CIS: Attagene CIS-FACTORIAL HepG2 Assay for human Retinoic Acid Receptor Alpha (RARE), DR5 submotif (AID 2282934); conditions: HepG2 Attagene cis-factorial RARE DR5 reporter, mRNA; actives raise or lower the signal
Procedure, shortened: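 Transient MRTU transfection of HepG2; 24 h compound treatment; TriZol RNA, oligo(dT) RT, PCR, FAM labelling, capillary electrophoresis. Bidirectional fit vs DMSO. Endogenous TF activity at DR5 RARE.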

[5] = target: Transcription factor E2F1 (Homo sapiens) (UniProt Q01094); assay: ATG_E2F_CIS: Attagene CIS-FACTORIAL HepG2 Assay for human E2F Transcription Factor 1 (AID 2282935); conditions: HepG2 Attagene cis-reporter, E2F reporter RNA transcripts; actives raise or lower the signal
Procedure, shortened: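 Fluorescent RT-PCR products, digested with HpaI for 2 h at 37 C, are separated by capillary electrophoresis. Source RNA comes from transfected HepG2 cultures treated for 24 h.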

[6] = ATG_E_Box_CIS: Attagene CIS-FACTORIAL HepG2 Assay for human Enhancer Box (E-box) (AID 2282936); conditions: HepG2 E-box cis-reporter transcription, actives raise or lower the signal
Procedure, shortened: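 Fluorescent reporter fragments separated by capillary electrophoresis gave the signal; mRNA came from HepG2 cells transfected with cis-element reporters and treated 24 h. Curves fitted bidirectionally relative to DMSO controls.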

[7] = ATG_M_61_CIS: Attagene CIS-FACTORIAL HepG2 Assay for M61 Transcription Factor (Internal Marker) (AID 2282937); conditions: HepG2 Attagene CIS-FACTORIAL M61 internal marker reporter; actives raise or lower the signal
Procedure, shortened: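 This endpoint serves as an internal background control within a multiplexed HepG2 cis-reporter panel. Cells are exposed for 24 h; reporter mRNA is amplified, fluorescently labelled and sized by capillary electrophoresis, with DMSO as negative control.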

[8] = ATG_EGR_CIS: Attagene CIS-FACTORIAL HepG2 Assay for human Early Growth Response 1 (EGR1) (AID 2282938); conditions: HepG2 Attagene CIS-FACTORIAL EGR reporter mRNA; actives raise or lower the signal
Procedure, shortened: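 HepG2, transient MRTU transfection (cis promoters), 24 h compound. RNA → RT (oligo-dT) → PCR → 6-FAM labelling → HpaI cut → CE fluorescence. Bidirectional fit, DMSO baseline.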

[9] = ATG_ERE_CIS: Attagene CIS-FACTORIAL HepG2 Assay for Estrogen Response Element (ERE) (AID 2282940); conditions: HepG2 ERE cis-reporter, Attagene RNA transcript; actives raise or lower the signal
Procedure, shortened: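 HepG2, transient cis-reporter units, 24 h exposure. RNA isolated, oligo(dT) RT, reporter-specific PCR, FAM extension, HpaI cut, CE detection. Gain/loss-of-signal vs DMSO.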

[10] = ATG_Ets_CIS: Attagene CIS-FACTORIAL HepG2 Assay for human Erythroblast Transformation Specific (ETS) (AID 2282941); conditions: HepG2 ETS cis-reporter transcription, actives raise or lower the signal
Procedure, shortened: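 RT-PCR/capillary electrophoresis fluorescence read-out of reporter mRNA; HepG2 transient multi-reporter transfection; 24 h compound exposure; gain or loss of signal fitted bidirectionally relative to DMSO.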

[11] = target: Hepatocyte nuclear factor 3-beta (Homo sapiens) (UniProt Q9Y261); assay: ATG_FoxA2_CIS: Attagene CIS-FACTORIAL HepG2 Assay for human Forkhead box A2 (FOXA2) (AID 2282942); conditions: HepG2 cis-reporter transcription factor activity, 24 h; actives raise or lower the signal
Procedure, shortened: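 Cells: HepG2, transient multiplex reporter transfection. Exposure 24 h. Detection: reporter-specific RT-PCR, fluorescent labelling, restriction digest, capillary electrophoresis. Analysis: bidirectional curve fit, DMSO as negative control.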

[12] = ATG_FoxO_CIS: Attagene CIS-FACTORIAL HepG2 Assay for human Forkhead box O (FoxO) (AID 2282943); conditions: HepG2 Attagene cis-reporter, FoxO element, mRNA; actives raise or lower the signal
Procedure, shortened: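 HepG2, transient MRTU transfection (cis element, endogenous TFs). Dose 24 h. TriZol RNA → oligo(dT) RT → PCR → 6-FAM primer extension → HpaI cut → CE. Gain/loss vs DMSO.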

[13] = ATG_GATA_CIS: Attagene CIS-FACTORIAL HepG2 Assay for human GATA Binding Protein (AID 2282944); conditions: HepG2 GATA cis-element reporter, Attagene multiplex mRNA; actives raise or lower the signal
Procedure, shortened: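 DMSO serves as negative control and baseline for bidirectional fitting of reporter mRNA changes. HepG2 cells bearing transiently transfected cis-promoter reporters were exposed 24 h; transcripts detected via RT-PCR and capillary electrophoresis.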

[14] = ATG_GLI_CIS: Attagene CIS-FACTORIAL HepG2 Assay for human Zinc Finger Protein GLI1 (AID 2282945); conditions: HepG2, Attagene cis-factorial reporter mRNA, GLI element; actives raise or lower the signal
Procedure, shortened: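 Bidirectional curve fits relative to DMSO, using reporter mRNA levels from RT-PCR plus capillary electrophoresis. Cells were HepG2 transiently carrying cis-regulated reporter constructs, harvested 24 h after dosing.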

[15] = target: Bile acid receptor (Homo sapiens) (UniProt Q96RI1); assay: ATG_IR1_CIS: Attagene CIS-FACTORIAL HepG2 Assay for human Nuclear Receptor Subfamily 1 Group H Member 4 (NR1H4), IR1 submotif (AID 2282946); conditions: IR1 reporter transcription, actives raise or lower the signal
Procedure, shortened: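 HepG2 cells transiently transfected with multiplexed cis-element reporter units read endogenous transcription factor activity. After 24 h compound exposure, reporter mRNA was quantified by RT-PCR, fluorescent labelling, HpaI digestion and capillary electrophoresis; bidirectional fitting versus DMSO baseline.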

[16] = ATG_GRE_CIS: Attagene CIS-FACTORIAL HepG2 Assay for human Glucocorticoid Response Elements (GRE) (AID 2282947); conditions: HepG2 GRE cis-reporter, Attagene multiplex mRNA; actives raise or lower the signal
Procedure, shortened: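 Multiplexed cis-reporter mRNA induction, HepG2, 24 h post-dose. RT-PCR, FAM-labelled, HpaI-digested amplicons by CE. Bidirectional fit vs DMSO.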

[17] = ATG_ISRE_CIS: Attagene CIS-FACTORIAL HepG2 Assay for human Interferon Regulatory Factor 1 (IRF1) binding to an Interferon-Stimulated Response Element (ISRE) (AID 2282948); conditions: HepG2 ISRE cis-reporter (Attagene), mRNA transcription readout; actives raise or lower the signal
Procedure, shortened: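 Read-out: fluorescent RT-PCR products resolved by capillary electrophoresis, reporting endogenous transcription factor activity via ISRE-driven reporter mRNA in transfected HepG2 cells dosed for 24 h; gain or loss fitted relative to DMSO.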

[18] = ATG_M_32_CIS: Attagene CIS-FACTORIAL HepG2 Assay for M32 Transcription Factor (Internal Marker) (AID 2282949); conditions: HepG2 Attagene cis-factorial M32 reporter, mRNA; actives raise or lower the signal;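 further: background control marker of the multiplexed CIS panel rather than a real target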
Procedure, shortened: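 Using DMSO as baseline, bidirectional curve fits were applied to reporter mRNA signals. These came from transiently transfected HepG2 cells exposed for 24 h, with RNA analysed by RT-PCR, FAM primer extension, HpaI digestion and CE.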

[19] = ATG_M_06_CIS: Attagene CIS-FACTORIAL HepG2 Assay for M06 Transcription Factor (Internal Marker) (AID 2282950); conditions: HepG2 Attagene CIS-FACTORIAL M06 internal marker reporter; actives raise or lower the signal
Procedure, shortened: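 Fluorescence-labelled RT-PCR products from cis-promoter reporter units, cut with HpaI and resolved by capillary electrophoresis, give the signal. Cells are human HepG2, dosed for 24 h. Serves as background control, fitted relative to DMSO.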

[20] = ATG_M_19_CIS: Attagene CIS-FACTORIAL HepG2 Assay for M19 Transcription Factor (Internal Marker) (AID 2282939); conditions: HepG2 Attagene CIS-FACTORIAL M19 internal marker reporter; actives raise or lower the signal
Procedure, shortened: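 Following a 24 h exposure, RNA from transfected HepG2 cells was reverse-transcribed, PCR-amplified with reporter-specific primers, end-labelled with 6-FAM and HpaI-digested before capillary separation. Values represent gain or loss versus DMSO.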

Measured: AC50

Chain of Bile acid receptor (Homo sapiens) (Q96RI1 whole entry, looked up): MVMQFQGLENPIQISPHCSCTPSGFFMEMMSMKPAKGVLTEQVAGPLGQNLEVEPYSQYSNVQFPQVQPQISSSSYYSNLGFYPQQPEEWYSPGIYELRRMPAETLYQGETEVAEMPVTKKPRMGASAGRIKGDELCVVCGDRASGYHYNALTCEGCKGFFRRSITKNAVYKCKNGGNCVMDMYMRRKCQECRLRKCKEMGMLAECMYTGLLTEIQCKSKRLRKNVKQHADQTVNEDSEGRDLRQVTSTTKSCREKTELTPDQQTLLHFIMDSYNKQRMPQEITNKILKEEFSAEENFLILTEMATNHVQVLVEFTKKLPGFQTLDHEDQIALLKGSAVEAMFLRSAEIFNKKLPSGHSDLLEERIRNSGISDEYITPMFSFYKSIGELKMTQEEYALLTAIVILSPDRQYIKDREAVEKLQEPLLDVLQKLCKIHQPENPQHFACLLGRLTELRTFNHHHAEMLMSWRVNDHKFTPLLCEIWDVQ
Chain of Retinoic acid receptor alpha (Homo sapiens) (P10276 whole entry, looked up): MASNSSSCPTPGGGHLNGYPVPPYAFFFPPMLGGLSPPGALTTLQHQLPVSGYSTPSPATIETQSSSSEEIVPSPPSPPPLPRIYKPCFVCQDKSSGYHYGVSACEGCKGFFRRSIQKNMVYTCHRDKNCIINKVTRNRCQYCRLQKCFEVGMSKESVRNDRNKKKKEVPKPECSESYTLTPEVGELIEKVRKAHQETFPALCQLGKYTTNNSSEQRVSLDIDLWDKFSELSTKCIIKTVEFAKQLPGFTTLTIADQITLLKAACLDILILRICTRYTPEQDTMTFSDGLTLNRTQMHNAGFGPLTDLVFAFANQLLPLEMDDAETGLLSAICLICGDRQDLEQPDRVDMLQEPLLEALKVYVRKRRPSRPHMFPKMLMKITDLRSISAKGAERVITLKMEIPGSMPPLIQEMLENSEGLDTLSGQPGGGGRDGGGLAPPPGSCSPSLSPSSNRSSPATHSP
Chain of Hepatocyte nuclear factor 3-beta (Homo sapiens) (Q9Y261 whole entry, looked up): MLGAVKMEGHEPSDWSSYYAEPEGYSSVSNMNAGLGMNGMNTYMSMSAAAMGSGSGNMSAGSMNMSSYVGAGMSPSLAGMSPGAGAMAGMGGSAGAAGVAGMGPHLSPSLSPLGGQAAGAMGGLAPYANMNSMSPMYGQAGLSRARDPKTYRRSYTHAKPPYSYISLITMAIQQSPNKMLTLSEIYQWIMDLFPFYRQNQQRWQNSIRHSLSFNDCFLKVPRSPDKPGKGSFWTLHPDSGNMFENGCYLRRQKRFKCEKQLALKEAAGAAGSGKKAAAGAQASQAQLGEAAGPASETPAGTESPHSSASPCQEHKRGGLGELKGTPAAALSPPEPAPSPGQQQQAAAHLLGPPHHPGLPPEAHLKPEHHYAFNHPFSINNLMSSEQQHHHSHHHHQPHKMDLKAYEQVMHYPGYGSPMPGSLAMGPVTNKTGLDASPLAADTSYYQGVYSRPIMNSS
Chain of Transcription factor E2F1 (Homo sapiens) (Q01094 whole entry, looked up): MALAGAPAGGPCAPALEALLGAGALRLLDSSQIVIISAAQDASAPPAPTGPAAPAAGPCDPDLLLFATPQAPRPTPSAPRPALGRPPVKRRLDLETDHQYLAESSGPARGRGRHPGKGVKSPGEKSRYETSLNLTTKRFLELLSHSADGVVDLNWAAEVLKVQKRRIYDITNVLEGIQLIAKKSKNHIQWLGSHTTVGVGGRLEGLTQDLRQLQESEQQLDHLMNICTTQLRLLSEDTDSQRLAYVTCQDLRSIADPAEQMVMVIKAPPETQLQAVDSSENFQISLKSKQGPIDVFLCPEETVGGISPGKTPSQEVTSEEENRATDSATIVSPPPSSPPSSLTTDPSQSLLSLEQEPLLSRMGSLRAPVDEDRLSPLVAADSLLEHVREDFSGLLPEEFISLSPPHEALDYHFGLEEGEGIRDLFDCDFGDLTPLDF

O=C(Cl)c1ccc(Cl)cc1
not listed: [20]
inactive: all other assays above

CC(C)OC(=O)Nc1ccccc1
not listed: [15] | [16]
inactive: all other assays above

COC[C@H](C)N(C(=O)CCl)c1c(C)csc1C
not listed: [4]
inactive: all other assays above

CC(=O)OC(c1ccccc1)C(Cl)(Cl)Cl (centres undefined)
active: [9] 73.8 µM
not listed: [4]
inactive: all other assays above

Cl/C=C\C[N+]12CN3CN(CN(C3)C1)C2
active: [1] 181 µM | [3] 19.8 µM | [6] 76.9 µM | [15] 44.6 µM | [17] 100 µM
not listed: [4]
inactive: all other assays above

ClCC(Cl)CCl
not listed: [9] | [15]
inactive: all other assays above

O=C(O)C(Cl)(Cl)Cl
not listed: [9] | [15] | [16]
inactive: all other assays above

Cc1ccccc1C(=O)Nc1cccc(OC(C)C)c1
not listed: [4] | [15]
inactive: all other assays above

CC1(C)Cc2cccc(O)c2O1
not listed: [15] | [16] | [20]
inactive: all other assays above

CC(C)c1ccc(CO)cc1
not listed: [16] | [20]
inactive: all other assays above

O=C(O)Cc1ccccc1
not listed: [16] | [20]
inactive: all other assays above

C1CCC(NC2CCCCC2)CC1
active: [9] 28.8 µM
not listed: [15]
inactive: all other assays above

CN(C)P(=O)(N(C)C)N(C)C
not listed: [16] | [20]
inactive: all other assays above

CCc1ccccc1N
not listed: [15] | [20]
inactive: all other assays above

COc1ccc(C=O)cc1OC
active: [9] 15.2 µM
not listed: [15] | [16]
inactive: all other assays above

CNC
not listed: [4] | [15]
inactive: all other assays above

O=c1[nH]c(=O)[nH]c(=O)[nH]1
not listed: [9] | [15] | [20]
inactive: all other assays above

COP(=S)(OC)Oc1ccc(S(=O)(=O)N(C)C)cc1
not listed: [15] | [20]
inactive: all other assays above

CC(Br)C(=O)O (centres undefined)
not listed: [15] | [20]
inactive: all other assays above

O=[N+]([O-])c1c(Cl)c(Cl)cc(Cl)c1Cl
active: [18] 0.0842 µM
not listed: [16] | [20]
inactive: all other assays above

CCOP(=S)(OCC)Oc1ccc(S(C)=O)cc1 (centres undefined)
not listed: [15] | [16]
inactive: all other assays above

CCc1ccccc1C
not listed: [20]
inactive: all other assays above

COc1cc2c(cc1OC)[C@@]13CCN4CC5=CCO[C@H]6CC(=O)N2[C@H]1[C@H]6[C@H]5C[C@H]43
not listed: [15] | [16]
inactive: all other assays above

COP(=O)(OC)OC
not listed: [4]
inactive: all other assays above

Nc1cccc2ccccc12
active: [6] 32.1 µM
not listed: [4] | [15] | [16] | [20]
inactive: all other assays above

COc1ccc(C=O)cc1
not listed: [4] | [15]
inactive: all other assays above

CCCCCCCCCl
not listed: [2]
inactive: all other assays above

CCN(CC)C(=O)Cl
active: [9] 27.7 µM
not listed: [2] | [4]
inactive: all other assays above

N#CCCO
not listed: [2]
inactive: all other assays above

Cn1sc(Cl)cc1=O
not listed: [2] | [20]
inactive: all other assays above
